According to PubChem BioAssay (NCI):
Compounds without any hit were thinned out: in the full panel of roughly 83,000, 20% have a hit.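 Assay: single dose, 48 h. Readout: percent growth (0 = no net growth; negative = cell death). Active: <10.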 Unmarked numbers belong to inactive results. Calls of active or inactive are those of the source.

Test system: HL-60(TB) leukemia
Experiment: NCI-60 one-dose screen, 48 h (100 = growth as untreated, 0 = no growth, -100 = all killed)
Settings: 10 µM unless noted

`CC(=O)OCCCCCNc1ccccc1` gave a growth of 76.3%.

In the case of `COc1ccc(-c2nc3ccc(C)cc3c3c2c(=O)n(C)c(=O)n3C)cc1OC`, the growth is reported as 98.1%.

Work on `COc1ccc(-n2cc(-c3ccccc3)c3c(SCC(=O)N/N=C/c4ccc([N+](=O)[O-])cc4)ncnc32)cc1` yielded a growth of 103%.

For `Cc1ccc(C(=O)Cc2ccccc2)c(O)c1`, the growth was 70.9%.

In the case of `c1ccc(C(=NNc2nc3ccccc3o2)c2ccccn2)nc1`, the growth is reported as -11.8% (active).

`NC1=NC(c2ccccc2OS(=O)(=O)c2ccc(Br)cc2)n2c(nc3ccccc32)N1` (stereo not drawn) was tested, and the growth was 69.7%.

With `CSC1=CC(=O)c2ccccc2C1=O` the growth was -49.5% (active).

`CCN1CCN(c2nc(NNC(=O)Cc3ccccc3)nc(N3CCN(C(c4ccccc4)c4ccccc4)CC3)n2)CC1` was tested, and the growth was -53.9% (active).
